# PHOSPHO1 inh – inhibitors of human PHOSPHO1 phosphatase; hit rate 1.1% among 290,000; recombinant PHOSPHO1, absorbance phosphatase assay; inhibition, % at 13.3 µM; Q8TCT1; AID 1565; in the data active = inhibition above about 60%
# Target sequence (Q8TCT1 whole entry, looked up): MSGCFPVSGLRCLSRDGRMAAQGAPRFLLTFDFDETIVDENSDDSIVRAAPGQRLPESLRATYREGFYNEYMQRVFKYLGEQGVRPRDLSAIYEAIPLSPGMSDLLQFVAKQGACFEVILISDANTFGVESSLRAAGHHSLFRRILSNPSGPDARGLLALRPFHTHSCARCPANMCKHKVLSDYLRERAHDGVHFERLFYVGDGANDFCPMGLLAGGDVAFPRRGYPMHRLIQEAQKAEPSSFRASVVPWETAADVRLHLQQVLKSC
# ALR H2O2 inh – human ALR oxidase inhibition via reduced H2O2. inhibition, % (test concentration not listed). hit rate 3.8% among 290,000. purified ALR, DTT oxidation, H2O2 HRP-luminol luminescence. P55789;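 active = mean replicate inhibition above about 79%, with every replicate also reaching it, limit read from the data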
# Target sequence (P55789 whole entry, looked up): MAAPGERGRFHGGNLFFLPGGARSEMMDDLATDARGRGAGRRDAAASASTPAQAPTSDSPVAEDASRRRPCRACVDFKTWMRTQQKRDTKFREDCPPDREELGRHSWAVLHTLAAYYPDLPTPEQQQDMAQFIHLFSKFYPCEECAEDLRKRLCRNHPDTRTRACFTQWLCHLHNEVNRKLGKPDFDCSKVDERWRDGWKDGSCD
# PfG6PD inh – PfG6PD (Plasmodium falciparum) enzyme inhibition; PfGluPho enzyme, NADPH resazurin-diaphorase fluorescence; inhibition, % at 20 µM; hit rate 0.78% among 350,000;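 active = inhibition reaching at least a set limit at 20 µM in the primary screen, cut at about 59% in these data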;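 also: 0% = DMSO wells with substrate and 100% = DMSO wells lacking glucose-6-phosphate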
# H9c2 protect – protects H9c2 cardiomyocytes from peroxide injury; hit rate 0.63% among 360,000; protection from H2O2 cell death, % at 20 µM; H2O2 injury protection, ATPLite, 2 h;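 active = compounds giving at least 50% protection of heart cells from peroxide-induced death in the single-dose screen, raw or plate-pattern-corrected value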;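 also: 0% = DMSO wells with peroxide and 100% = DMSO wells without peroxide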
# M18AAP inhibitor – blocks P. falciparum M18 aspartyl aminopeptidase. recombinant PfM18AAP, H-Glu-NHMec fluorogenic cleavage. inhibition, % at 7.35 µM. hit rate 1.2% among 290,000;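 active = inhibition above the campaign mean inhibition over all tested compounds plus 3 SD, cut at about 28% in these data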;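 also: 0% = plate median of test compound wells and 100% = 2 mM ZnCl2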
# PfGluPho conf – PfG6PD inhibition, single-dose confirmed; recombinant PfGluPho, NADPH-diaphorase-resazurin fluorescence; inhibition, % at 20 µM; AID 504753; hit rate 34% among 2,400; shares compounds with PfG6PD inh;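 active = inhibition of at least 50% at 20 µM in any single replicate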;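 also: 0% = DMSO with substrate and 100% = DMSO lacking glucose-6-phosphate substrate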
# Diaphorase 10uM – inhibits diaphorase or oxidizes, flagging false PfG6PD hits | hit rate 39% among 820 | diaphorase-coupled resazurin reduction, fluorescence, NADPH 10 uM | shares compounds with PfG6PD inh | AID 504862 | inhibition, % at 20 µM;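 active = average inhibition reaching 50% or more with the compound at 20 µM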;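 also: resorufin red fluorescence formed as diaphorase reduces resazurin using NADPH; 0% = DMSO with enzyme and 100% = DMSO without enzyme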
# Diaph ctr 30uM – inhibits diaphorase or oxidizes, flagging false PfG6PD hits; shares compounds with PfG6PD inh; Diaphorase/resazurin coupled assay, resorufin fluorescence, 30 uM NADPH; inhibition, % at 20 µM; hit rate 29% among 820;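 active = inhibition averaging 50% or more, tested at 20 µM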;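 also: 0% = DMSO with enzyme and 100% = DMSO wells lacking diaphorase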
# * hit, by the source's call; nt = not tested or not shown. An excerpt weighted towards active compounds, which were near 5.6% of everything screened.
SMILES,PHOSPHO1 inh,ALR H2O2 inh,PfG6PD inh,H9c2 protect,M18AAP inhibitor,PfGluPho conf,others
COCCN1C=C2C(=O)C(C)(OC(=O)CCc3ccccc3)C(=O)C=C2C=C1c1ccc(C#N)cc1 (stereo not given),22,-26,62*,1,nt,22,
CC1(OC(=O)C2CCCC2)C(=O)C=C2C=C(c3ccsc3)N(C3CC3)C=C2C1=O (stereo not given),9,nt,80*,-2,nt,28,
O=Nc1c(O)ccc2cc(S(=O)(=O)O)ccc12,nt,nt,102*,1,nt,90*,Diaphorase 10uM=76*;Diaph ctr 30uM=73*
COc1ccc(NC(=O)CSc2n[nH]c(CNc3cccc(C)c3)n2)cc1,19,4,-2,-3,1,nt,
O=C(Nc1cccc([N+](=O)[O-])c1)c1cc2ccccc2cc1O,33,14,73*,-16,3,11,
Cc1ccc(C(=O)Nc2ccsc2C(=O)O)cc1,28,nt,19,-15,1,nt,
CCCCN1CC(O)=C(c2nc3ccccc3[nH]2)C1=N,26,4,3,-9,-11,nt,
COC(=O)CCC/C=C1/SCC(NC(=O)c2ccccc2)C1NC(C)=O (stereo not given),24,6,6,8,-3,nt,
Cc1cccc(OCC(=O)NCC(=O)N/N=C/c2ccccc2)c1,31,-6,69*,-6,2,50*,Diaphorase 10uM=41;Diaph ctr 30uM=41
CN(Cc1ccc(Cl)cc1)C(=O)COC(=O)CSc1ccc([N+](=O)[O-])cc1,nt,-2,34,4,nt,nt,
COc1cccc(CNC(=O)c2ccc(CS(=O)c3ccccc3)o2)c1 (stereo not given),43,-3,8,0,-9,nt,
Cc1ccccc1NC(=O)Cc1nc(COC(=O)c2ccc(S(C)(=O)=O)c([N+](=O)[O-])c2)cs1,nt,nt,5,-24,nt,nt,
CC(C)n1cnc2c(NCc3ccccc3)cc(N[C@H](C)CO)cc21,nt,18,67*,-10,nt,37,
Cc1ccnc(SCC(=O)N2CCc3ccccc32)n1,46,-6,-8,0,-4,nt,
O=C(Nc1ccc(N2CCCC2)c(Cl)c1)c1ccc2c(c1)OCCO2,nt,-13,67*,-18,4,9,
CCCCN1C(=O)C(CC(=O)NCc2cccc3ccccc23)CC(C(=O)N2CCOCC2)=C1C (stereo not given),nt,nt,-6,7,nt,nt,
O=C(O)c1cc(O)c2c(c1)[C@@H]([C@H]1c3cc(C(=O)O)cc(O)c3C(=O)c3c(O[C@@H]4O[C@H](CO)[C@@H](O)[C@H](O)[C@H]4O)cccc31)c1cccc(OC3O[C@H](CO)[C@@H](O)[C@H](O)[C@H]3O)c1C2=O (stereo not given in full),nt,-13,69*,4,nt,7,
CCOc1ccccc1/C=N/NC(=O)c1cccc(S(=O)(=O)N(CC)CC)c1,27,-7,110*,-2,3,60*,Diaphorase 10uM=64*;Diaph ctr 30uM=54*
CC(NC(=O)Cc1cccs1)c1ccc2c(c1)OCO2 (stereo not given),-6,1,-4,0,0,nt,
Cc1cc(C)c2nc3sc(C(=O)N4CCOCC4)c(N)c3cc2c1,-34,8,65*,-11,1,24,
Cc1nn(C(=O)c2cccnc2)c(C)c1Sc1ccc(Br)cc1,6,7,67*,-20,0,44,
Cc1ccc2oc(C(=O)N(Cc3ccccc3)C3CCS(=O)(=O)C3)c(C)c2c1 (stereo not given),nt,nt,2,2,3,nt,
C/C(Cn1nnc([N+](=O)[O-])n1)=N\NC(=O)c1ccc(O)cc1,27,nt,71*,4,1,53*,Diaphorase 10uM=27;Diaph ctr 30uM=27
O=c1c2c3c(sc2n2c(=S)[nH]nc2n1-c1ccccc1)CCC3,-59,24,27,2,-1,nt,
O=C(Nc1ccc(N2CCOCC2)c(Cl)c1)c1ccc2c(c1)OCCO2,8,-4,83*,4,1,44,
CC1(C)N=C(N)N=C(N)N1c1cccc(C#N)c1,nt,nt,6,0,nt,nt,

# Screening data as filed in PubChem.
